This is an account of results in article PMC7819943, “Rice protein-binding microarrays: a tool to detect cis-acting elements near promoter regions in rice”.

Over roughly 68,000 sequences, “fluorescence intensity (a.u.)” has its median near 9,100; the highest 2% begin near 16,000. What follows is part of a selection rich in the highest values, with near analogues and random picks from the rest.

The target of the assay is OsWRKY34 (Oryza sativa, UniProt Q0JBA9 1-250). Put plainly: protein-binding microarray (RPBM); PBS, 2% BSA, 51.3 ng/ul salmon testes DNA, 50 uM zinc acetate, 200 nM TF, 25 C, 1 h; high values mean tight binding. Conditions: protein: recombinant; tags: N-terminal polyhistidine and DsRed monomer fusion (pET32a); label: CyDye5-dUTP incorporated in the synthesized complementary strand; 3' TTTTT single-stranded linker to array surface; dsDNA, one strand shown. Put shortly: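 Binding signal here means per-feature fluorescence intensity in arbitrary units. The values were read on an Axon 4000B scanner after a custom Agilent array, double-stranded by primer extension with Cy5-dUTP, was incubated with 200 nM protein at 25 °C for 1 h in PBS with 2% BSA, salmon testes DNA and 50 µM zinc acetate, then washed. The proteins were transcription factors with an N-terminal polyhistidine tag and DsRed, expressed in E. coli BL21-CodonPlus and purified on Ni–NTA.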
Chain of OsWRKY34 (Q0JBA9 entry or part of it): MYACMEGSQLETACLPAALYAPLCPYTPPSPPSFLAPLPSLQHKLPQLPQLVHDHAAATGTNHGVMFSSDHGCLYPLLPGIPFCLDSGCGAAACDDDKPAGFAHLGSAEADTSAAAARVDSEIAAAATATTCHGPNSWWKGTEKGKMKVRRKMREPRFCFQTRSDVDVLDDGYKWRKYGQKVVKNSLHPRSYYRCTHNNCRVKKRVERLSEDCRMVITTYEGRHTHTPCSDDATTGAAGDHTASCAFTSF
Regarding “CCCGTCTCCTCGCCTGCCGATCTCCATCCTGCTAGCAGAGCGGAGTCACCTAGTGCAG”, the binding signal was 8930 fluorescence intensity (a.u.).

As for “ATATGGCATTGTTTCTGTGTTATTCAGGCGCACCTTTAAACGGAGTCACCTAGTGCAG”, the binding signal was 10100 fluorescence intensity (a.u.). The result for “CTAACCTGGACCGTCCATCCGCGCGAAGTTTTCTCCACCGCGGAGTCACCTAGTGCAG” reads 9060 fluorescence intensity (a.u.); that for “CCTCGCCGTCGCCGGTCCTCGTCTCCTCCTCTATCTATATCGGAGTCACCTAGTGCAG”, 8600 fluorescence intensity (a.u.); that for “GTCAACTGCCTATCCTAGATATCTATCACTACCGAAAGCCCGGAGTCACCTAGTGCAG”, 8930 fluorescence intensity (a.u.). The result for “TCATTGCTCTCTGTGTTTCTCCGCTATGCCGCCACGTCTTCGGAGTCACCTAGTGCAG” reads 16700 fluorescence intensity (a.u.). The result for “GACTTACTTTATTGTCTACAGTACTTTAAGCACAACTTTTCGGAGTCACCTAGTGCAG” reads 8360 fluorescence intensity (a.u.).

As for “GTTGACTTTTTAGTACGTGTTTGACCATTCGTCTTATTCACGGAGTCACCTAGTGCAG”, the binding signal was 10100 ± 646 fluorescence intensity (a.u.). The value for “CTTTTATATAGCTTTGTCTAGTCTTGTGAATTCTCAATTGCGGAGTCACCTAGTGCAG” was 8530 fluorescence intensity (a.u.); that for “GAACCTAGAAATATTGTCTGTTTTCCTGCCGAACTGAACTCGGAGTCACCTAGTGCAG” was 9900 fluorescence intensity (a.u.). On to “TTAACTGCAACCATAAGTTTCTGCGCCTAACTTTGATCGTCGGAGTCACCTAGTGCAG”, for which the binding signal is 8850 fluorescence intensity (a.u.).

“GAGCCCGTACTCATTTCTCGCCAAGTGCACCACTTCACTCCGGAGTCACCTAGTGCAG”: the binding signal was 10700 fluorescence intensity (a.u.). Regarding “TGCGCCATCTTTTGTCGTCCCGAGGGGATGGGCGGGGTTGCGGAGTCACCTAGTGCAG”, the binding signal was 16400 fluorescence intensity (a.u.).

In the case of “CGGCGCGTACGCAGTCCACTACCACCACTTCCGCCGGCGCCGGAGTCACCTAGTGCAG”, the binding signal was 8450 fluorescence intensity (a.u.).

For “CAGTTCTTCGTTCTTGTCTTTACTCTCATGATTTTCTCTTCGGAGTCACCTAGTGCAG”, the binding signal is 10900 fluorescence intensity (a.u.). The result for “GATGATGATGATTTTGGTAGGAGATATGGATCGTGTTGGTCGGAGTCACCTAGTGCAG” reads 11300 fluorescence intensity (a.u.). The value for “AGTTTTGTTTCTTTCCTGTTCACAGTTCACCTTTGCCTTTCGGAGTCACCTAGTGCAG” was 12400 fluorescence intensity (a.u.); that for “CTGTTCCATTTCTCCTTGTTGCATCAGTAACTCCAAACCACGGAGTCACCTAGTGCAG” was 12200 fluorescence intensity (a.u.). On to “TGCTCGGACCATTCCCCGCCCACCATCGCTGCACACTTTTCGGAGTCACCTAGTGCAG”, for which the binding signal is 17200 fluorescence intensity (a.u.). The value for “TGACGCCGTTGACTTTTTCTCACATGTTTGACTATTCGTCCGGAGTCACCTAGTGCAG” was 49100 fluorescence intensity (a.u.). The value for “TTGTGGATTTTTTTTTTTTGAGAGGGATGGGTGTTTGATTCGGAGTCACCTAGTGCAG” was 10900 fluorescence intensity (a.u.). The result for “CGCCTGTCAAATCCTAGTCAGGGAATCTGTCTTCCATCTACGGAGTCACCTAGTGCAG” reads 9100 fluorescence intensity (a.u.). In the case of “TTGATCCTGCTTTTAGTTATAGTTTTTGTTAGGGTGTATTCGGAGTCACCTAGTGCAG”, the binding signal was 10100 fluorescence intensity (a.u.).

As to “CTTGGGGAAGGCGGCGGGTGTCGGGGAGGGCGAGGGTATCCGGAGTCACCTAGTGCAG”, the binding signal was 18000 fluorescence intensity (a.u.). The result for “ACCCTCGGACCGGTTTTTTTACTATGCCTCAAACATGTTCCGGAGTCACCTAGTGCAG” reads 9800 fluorescence intensity (a.u.); that for “GCACCGGCGCCACCGCCCGCGCCCGCACCACCGCCCACGCCGGAGTCACCTAGTGCAG”, 8870 fluorescence intensity (a.u.). The result for “CGACAGTTTCCTTTTTCGCGACCACTTCCGATCTCCTAAACGGAGTCACCTAGTGCAG” reads 17000 fluorescence intensity (a.u.); that for “TTCCCCATGTTTTTTTGCCCACTAACTCACTAGCCACCACCGGAGTCACCTAGTGCAG”, 10700 fluorescence intensity (a.u.). As for “AGATGGTGTTTGGATGGGAGGGATTTATTTTAGTCCCTCTCGGAGTCACCTAGTGCAG”, the binding signal is 10200 fluorescence intensity (a.u.). The result for “GCTTGCAGGGCTTGGTTGTTTCTTCTTCCGTTTTTTTTTACGGAGTCACCTAGTGCAG” reads 13600 fluorescence intensity (a.u.); that for “CCGCCGCTTCCTCGCCACCGCCGCTGCCGCCGCCACTTCCCGGAGTCACCTAGTGCAG”, 19400 fluorescence intensity (a.u.). The result for “AACGTGGAAGTGGATTGGGTGGTGGGTGGGGATCCACCTACGGAGTCACCTAGTGCAG” reads 22100 fluorescence intensity (a.u.); that for “ATTCATTACACCATGTTTCTTTCTTTCTTTCGAGGACCCTCGGAGTCACCTAGTGCAG”, 8370 fluorescence intensity (a.u.); that for “TGCGAGTTCGTCGCCGCCTCCGCCGATCTCCATCAGGCGACGGAGTCACCTAGTGCAG”, 9610 fluorescence intensity (a.u.). With “TGCAAGCTCCGCCGTTTGTGTGTAATGGGGTTTCCCAAATCGGAGTCACCTAGTGCAG”, the binding signal was 8230 fluorescence intensity (a.u.).

For “TGTACTTCAAAAATTTACTTTACCGTGTGTTTTATTTTTTCGGAGTCACCTAGTGCAG”, the binding signal was 9650 fluorescence intensity (a.u.). The value for “AAATTTTGACTCCTTCAGTTAATGATTTTCGTATACAAATCGGAGTCACCTAGTGCAG” was 8180 fluorescence intensity (a.u.); that for “CCAGTGAATTACATTTTTGCCCGATCCCGTCGCGAACTCCCGGAGTCACCTAGTGCAG” was 8750 fluorescence intensity (a.u.). For the sequence “ACCATTATTCTGTTGTCAACTGCATGCCGCAACAAACTGACGGAGTCACCTAGTGCAG”, the binding signal was 8420 fluorescence intensity (a.u.). The value for “CCGCCGCCGCCTCCTGCTCCTTCGACCTGCCCCGGCCCCGCGGAGTCACCTAGTGCAG” was 8870 fluorescence intensity (a.u.); that for “ACATACACTACACACCCTGTTCTTGCAGTACGCCAATTAACGGAGTCACCTAGTGCAG” was 9780 fluorescence intensity (a.u.); that for “ATATTTTTTCTGTGTTTTGCAATCTTCTATTTTACACTTTCGGAGTCACCTAGTGCAG” was 11200 fluorescence intensity (a.u.).
